PubChem BioAssay
Where “and” joins values, the source holds several entries; their conditions need not be identical. Identical values can stand only once. Records with an inconclusive call do not appear. Calls of active or inactive are those of the source.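 Rule for the calls, unless noted: active = normalized viability below 100% at a tested concentration; inactive = the rest.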

How the values were obtained:
[1] = drug combination growth inhibition, ovarian cancer – cell-based, oncology-focused library, rucaparib conditional, profiling panel (AID 1508598); settings: patient-derived ovarian cancer cells, CellTiter-Glo viability, 144 h, stronger effect = lower value
[2] = viability loss in pontine glioma line – cell-based, SU-DIPG-XVII, MIPE5.0, CellTiter-Glo, qHTS, dose response (AID 1347060; cut-off not given, nearly all actives have AC50 up to about 26 µM;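 for AC50: cells exposed to compound for 48 hours before viability readout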); settings: CellTiter-Glo ATP luminescence
[3] = viability loss in pontine glioma line – cell-based, SU-DIPG-XIII, MIPE4.0, CellTiter-Glo, qHTS, dose response (AID 1347061; cut-off not given, nearly all actives have AC50 up to about 37 µM;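 note: cells exposed to compound for 48 hours before readout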); settings: CellTiter-Glo ATP luminescence
[4] = viability loss in pontine glioma line – cell-based, JHH-DIPG-1, MIPE4.0, CellTiter-Glo, qHTS, dose response (AID 1347062; cut-off not given, nearly all actives have AC50 up to about 27 µM;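 for AC50: cells exposed to compound for two days before readout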); settings: JHH-DIPG-1 viability, CellTiter-Glo ATP luminescence
[5] = viability loss in pontine glioma line – cell-based, SU-DIPG-IV, MIPE4.0, CellTiter-Glo, qHTS, dose response (AID 1347063; cut-off not given, nearly all actives have AC50 up to about 30 µM;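 note: compound exposure lasted 48 hours before the viability readout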); settings: CellTiter-Glo ATP luminescence
[6] = viability loss in pontine glioma line – cell-based, SU-DIPG-XIII, MIPE5.0, CellTiter-Glo, qHTS, dose response (AID 1347064; cut-off not given, nearly all actives have AC50 up to about 23 µM;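 for AC50: cells exposed to compound for 48 hours before the viability read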); settings: CellTiter-Glo ATP luminescence
[7] = viability loss in pontine glioma line – cell-based, SU-DIPG-XXV, MIPE5.0, CellTiter-Glo, qHTS, dose response (AID 1347065; cut-off not given, nearly all actives have AC50 up to about 26 µM;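 note: cells exposed to compound for 48 hours before ATP readout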); settings: CellTiter-Glo ATP luminescence
[8] = growth inhibition of DIPG cells – cell-based, MIPE4.0 library, CellTiter-Glo luminescence, qHTS (AID 1347066; cut-off not given, nearly all actives have AC50 up to about 30 µM;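 note: cells exposed to compound for 48 hours before readout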); settings: SU-DIPG-VI viability, CellTiter-Glo ATP luminescence
[9] = JHH-DIPG-1 glioma cell viability, MIPE5.0 library, CellTiter-Glo luminescence, qHTS (AID 1347067; cut-off not given, nearly all actives have AC50 up to about 26 µM;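 note: cells exposed to compound for 48 hours before readout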); settings: JHH-DIPG-1 glioma viability, CellTiter-Glo ATP luminescence
[10] = viability loss with induced miR-34 in A549 – imaging, A549 dox-inducible miR-34, nuclei and caspase counts, primary screen (AID 1347080;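 active = compounds whose cell count with miR-34 switched on is under 0.7 times the count with it off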); settings: A549 miR-34 inducible, Hoechst nuclei count, 48 h
[11] = compounds altering HSF1 focus formation in cells – imaging, Selleck Cancer Library (AID 1347162; in the data active = plate-normalised HSF1 focus index below about 0.46); settings: human cells, HSF1 nuclear foci imaging, at 10 µM; SSMD: measured here: HSF1 foci SSMD mean; cell count: measured here: cell number; plate-normalised HSF1 focus index: stronger effect = lower value
[12] = growth inhibition of DIPG cells – cell-based, MIPE5.0 library, qHTS (AID 1347068; cut-off not given, nearly all actives have IC50 up to about 30 µM;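 for IC50: cells exposed to compound for 48 hours before viability readout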); settings: SU-DIPG-XXV viability
[13] = MELAS cybrid and Rieske KO viability enhancers – cell-based, MELAS cybrids, Rieske KO mouse fibroblasts, CellTiter-Glo, primary screen (AID 1508586;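 active = mean z-score across replicates of 1.96 or higher in either the MELAS or the Rieske mutant cell line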;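 note: z relative to plate mean and SD of compound and empty wells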); settings: low glucose
[14] = at 0.0195 µM, OCI-C5x cells, without rucaparib
[15] = at 0.0195 µM, OCI-P5x cells, with rucaparib 20 µM, 100% = cells with rucaparib alone
[16] = at 0.0195 µM, OCI-P5x cells, without rucaparib
[17] = at 0.0781 µM, OCI-C5x cells, with rucaparib 10 µM, 100% = cells with rucaparib alone
[18] = at 0.0781 µM, OCI-C5x cells, without rucaparib
[19] = at 0.0781 µM, OCI-P5x cells, with rucaparib 20 µM, 100% = cells with rucaparib alone
[20] = at 0.0781 µM, OCI-P5x cells, without rucaparib
[21] = at 0.313 µM, OCI-C5x cells, with rucaparib 10 µM, 100% = cells with rucaparib alone
[22] = at 0.313 µM, OCI-C5x cells, without rucaparib
[23] = at 0.313 µM, OCI-P5x cells, with rucaparib 20 µM, 100% = cells with rucaparib alone
[24] = at 0.313 µM, OCI-P5x cells, without rucaparib
[25] = at 1.25 µM, OCI-C5x cells, with rucaparib 10 µM, 100% = cells with rucaparib alone
[26] = at 1.25 µM, OCI-C5x cells, without rucaparib
[27] = at 1.25 µM, OCI-P5x cells, with rucaparib 20 µM, 100% = cells with rucaparib alone
[28] = at 1.25 µM, OCI-P5x cells, without rucaparib
[29] = at 5 µM, OCI-C5x cells, with rucaparib 10 µM, 100% = cells with rucaparib alone
[30] = at 5 µM, OCI-C5x cells, without rucaparib
[31] = at 5 µM, OCI-P5x cells, with rucaparib 20 µM, 100% = cells with rucaparib alone
[32] = at 5 µM, OCI-P5x cells, without rucaparib
[33] = stronger effect = lower value, cell number ratio, induced over uninduced
[34] = measured here: relative caspase fold change +Dox/-Dox
[35] = measured here: total cells with miR-34 induction, stronger effect = lower value
[36] = measured here: total cells without miR-34 induction
[37] = MELAS cybrid survival, CellTiter-Glo 48 h, stronger effect = higher value
[38] = Rieske KO mouse fibroblast survival, CellTiter-Glo 72 h
[39] = at 0.000305 µM, OCI-C5x cells, with rucaparib 10 µM, 100% = cells with rucaparib alone
[40] = at 0.000305 µM, OCI-C5x cells, without rucaparib
[41] = at 0.000305 µM, OCI-P5x cells, with rucaparib 20 µM, 100% = cells with rucaparib alone
[42] = at 0.000305 µM, OCI-P5x cells, without rucaparib
[43] = at 0.00122 µM, OCI-C5x cells, with rucaparib 10 µM, 100% = cells with rucaparib alone
[44] = at 0.00122 µM, OCI-C5x cells, without rucaparib
[45] = at 0.00122 µM, OCI-P5x cells, with rucaparib 20 µM, 100% = cells with rucaparib alone
[46] = at 0.00122 µM, OCI-P5x cells, without rucaparib
[47] = at 0.00488 µM, OCI-C5x cells, with rucaparib 10 µM, 100% = cells with rucaparib alone
[48] = at 0.00488 µM, OCI-C5x cells, without rucaparib
[49] = at 0.00488 µM, OCI-P5x cells, with rucaparib 20 µM, 100% = cells with rucaparib alone
[50] = at 0.00488 µM, OCI-P5x cells, without rucaparib
[51] = at 0.0195 µM, OCI-C5x cells, with rucaparib 10 µM, 100% = cells with rucaparib alone

CN1CCN(c2ccc3nc(-c4c(N)c5c(F)cccc5[nH]c4=O)[nH]c3c2)CC1
inactive: viability [1, 14] 112% | viability [1, 17] 118% | viability [1, 18] 143% | viability [1, 19] 133% | viability [1, 20] 107% | viability [1, 21] 125% | viability [1, 22] 119% | viability [1, 23] 129% | viability [1, 24] 104% | viability [1, 25] 148% | viability [1, 26] 127% | viability [1, 27] 123%
active: viability [1, 15] 99.7% | viability [1, 16] 76.1% | viability [1, 28] 90.6% | viability [1, 29] 3.71% | viability [1, 30] 73% | viability [1, 31] 42.5% | viability [1, 32] 50%

CCCNC(=O)[C@H]1O[C@@H]1C(=O)N[C@H](C(=O)N1CCC[C@H]1C(=O)OC)C(C)CC (stereo partly drawn)
4230: cell count [10, 36]
1.21: fold change [10, 34]
active: AC50 [2] 16.6 µM | AC50 [3] 16.6 µM | AC50 [4] 16.6 µM | AC50 [5] 16.6 µM | AC50 [6] 11.8 µM | AC50 [7] 13.2 µM | AC50 [8] 10.5 µM | AC50 [9] 11.8 µM
4190: cell count [10, 35]
inactive: fold change [10, 33] 0.991

CN(C)C[C@@H]1CCn2cc(c3ccccc32)C2=C(C(=O)NC2=O)c2cn(c3ccccc23)CCO1
active: AC50 [2] 26.3 µM | AC50 [3] 16.6 µM | AC50 [4] 29.6 µM | AC50 [5] 16.6 µM | AC50 [6] 9.34 µM | AC50 [7] 18.6 µM | AC50 [8] 13.2 µM | AC50 [9] 7.42 µM
3.92: SSMD [11]
inactive: plate-normalised HSF1 focus index [11] 1.24
6860: cell count [11]

COc1cc2ncnc(Nc3ccc(F)c(Cl)c3)c2cc1NC(=O)/C=C/CN1CCCCC1
inactive: outcome [3] | plate-normalised HSF1 focus index [11] 1.09
6970: cell count [11]
active: AC50 [2] 14.8 µM | AC50 [4] 18.7 µM | AC50 [5] 20.9 µM | AC50 [6] 18.6 µM | AC50 [7] 9.34 µM | AC50 [8] 20.9 µM | IC50 [12] 10.5 µM
1.69: SSMD [11]

CCCCCCCN(CC)CCCC(O)c1ccc(NS(C)(=O)=O)cc1 (stereo not drawn)
inactive: outcome [2] | outcome [3] | outcome [4] | outcome [5] | outcome [6] | outcome [7] | outcome [8] | outcome [9] | fold change [10, 33] 0.916 | z-score [13, 37] -0.187 and 0.657
8450: cell count [10, 36]
0.577: fold change [10, 34]
0.0673 and -0.0365: z-score [13, 38]
7740: cell count [10, 35]

Cc1ccc(C(N)=O)cc1Nc1nccc(-c2cn(C(C)C)c3cnccc23)n1
active: AC50 [2] 9.34 µM | AC50 [3] 18.7 µM | AC50 [4] 9.35 µM | AC50 [5] 8.33 µM | AC50 [6] 11.8 µM | AC50 [7] 7.42 µM | AC50 [8] 13.2 µM | IC50 [12] 11.8 µM

CC(=O)Nc1cccc(-n2c(=O)n(C3CC3)c(=O)c3c(Nc4ccc(I)cc4F)n(C)c(=O)c(C)c32)c1
3.07: SSMD [11]
6560: cell count [11]
-0.112: z-score [13, 38]
4330: cell count [10, 35]
3760: cell count [10, 36]
0.672: fold change [10, 34]
inactive: outcome [8] | fold change [10, 33] 1.15 | plate-normalised HSF1 focus index [11] 1.16 | z-score [13, 37] -0.421 | viability [1, 39] 123% | viability [1, 40] 120% | viability [1, 41] 109% | viability [1, 42] 102% | viability [1, 43] 102% | viability [1, 44] 122% | viability [1, 47] 105% | viability [1, 48] 113% | viability [1, 51] 111% | viability [1, 14] 109%
active: AC50 [2] 0.0833 µM | AC50 [3] 0.235 µM | AC50 [4] 0.209 µM | AC50 [5] 3.32 µM | AC50 [6] 0.0833 µM | AC50 [7] 0.105 µM | AC50 [9] 0.0417 µM | viability [1, 45] 89.6% | viability [1, 46] 89.5% | viability [1, 49] 75% | viability [1, 50] 74.2% | viability [1, 15] 72.4% | viability [1, 16] 76.7% | viability [1, 17] 88% | viability [1, 18] 88.8% | viability [1, 19] 51.6% | viability [1, 20] 55% | viability [1, 21] 73.7% | viability [1, 22] 82.7% | viability [1, 23] 44.7% | viability [1, 24] 53.7% | viability [1, 25] 45.5% | viability [1, 26] 78.2% | viability [1, 27] 36.4% | viability [1, 28] 37.4% | viability [1, 29] 41.3% | viability [1, 30] 52.7% | viability [1, 31] 30.4% | viability [1, 32] 34.2%

CN(C)C(N)=NC(=N)N
inactive: outcome [2] | outcome [3] | outcome [4] | outcome [5] | outcome [6] | outcome [7] | outcome [8] | outcome [12]

Cc1cc(N2CCOCC2)cc2[nH]c(-c3c(NC[C@@H](O)c4cccc(Cl)c4)cc[nH]c3=O)nc12
inactive: outcome [12] | viability [1, 39] 117% | viability [1, 40] 119% | viability [1, 41] 135% | viability [1, 43] 126% | viability [1, 44] 114% | viability [1, 45] 133% | viability [1, 47] 123% | viability [1, 48] 109% | viability [1, 49] 130% | viability [1, 51] 119% | viability [1, 14] 118% | viability [1, 15] 133% | viability [1, 17] 126% | viability [1, 18] 123% | viability [1, 19] 118% | viability [1, 21] 123% | viability [1, 22] 123% | viability [1, 25] 133% | viability [1, 26] 126%
active: AC50 [2] 0.742 µM | AC50 [3] 1.48 µM | AC50 [4] 13.2 µM | AC50 [5] 7.43 µM | AC50 [6] 0.209 µM | AC50 [7] 0.263 µM | AC50 [8] 0.0526 µM | AC50 [9] 3.72 µM | viability [1, 42] 99.5% | viability [1, 46] 97.6% | viability [1, 50] 98.9% | viability [1, 16] 96.1% | viability [1, 20] 83.6% | viability [1, 23] 79.9% | viability [1, 24] 66.6% | viability [1, 27] 41.4% | viability [1, 28] 53.5% | viability [1, 29] 37.3% | viability [1, 30] 80.4% | viability [1, 31] 0.53% | viability [1, 32] 12.5%
